# Test results reported in PubChem BioAssay (NCI).
# Where “and” joins values, the source holds several entries; their conditions need not be identical. Equal entries are not always repeated. Compounds without any hit were thinned out: in the full panel of roughly 83,000, 20% have a hit.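 Compound tested at a single concentration for 48 hours in 96-well plates; a percent growth value below 10 was scored as active.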 Calls of active or inactive are those of the source.
# Test system: MDA-MB-468 breast
# Assay: NCI-60 one-dose screen, 48 h (100 = growth as untreated, 0 = no growth, -100 = all killed)
# Details: 10 µM unless noted
row,SMILES,growth
1,C[C@H]1OC(=O)/C=C/[C@@H](O)[C@@H](O)CCCCCCCC[C@@H]1O,97.2% (inactive)
2,Fc1ccc2nc(-c3ccc(-c4noc(-c5ccc(Cl)cc5)n4)cc3)[nH]c2c1,110% (inactive)
3,CCN(CCNc1cc(OC)cc2cccnc12)CCc1ccccc1,-25.4% (active)
4,CC(C)(C)c1cc(C=Nc2cccc(C(F)(F)F)c2)c(O)c(C(C)(C)C)c1,95.8% (inactive)
5,O=C(Nc1cccc(Cl)c1)Nc1nccs1,-0.235% (active)
6,COc1ccccc1C(=O)Nc1cccc(-c2cc(=O)c3c(OC)c(OC)c(OC)cc3o2)c1,39.2% (inactive)
7,O=S(=O)(NCCNc1nccc(-c2c(-c3ccc(F)c(O)c3)nc3occn23)n1)c1ccc(Cl)cc1,95.6% (inactive)
8,Cc1ccc(/C=C(\C#N)c2cc3ccccc3[nH]2)cc1,43.2% (inactive)
9,COc1ccc(C(c2cc(OC)c(OC)c(OC)c2)N2CCN(c3ccccc3)CC2)cc1 (stereo not drawn),77.2% (inactive)
10,OCCn1cc(-c2nc(-c3c[nH]c4ncccc34)cs2)c2cc(F)ccc21,-11.1% (active)
11,COc1ccc(/C=C/C(=O)c2ccc(-n3cc(CN4CCN(c5cc6c(cc5F)c(=O)c(C(=O)O)cn6C5CC5)CC4)nn3)cc2)cc1OC,-7.19% (active)
12,Oc1ccc(-c2nnc3c4[nH]ccc4ncn23)cc1,117% (inactive)
13,Clc1cnc(Nc2ccc(OCCN3CCCC3)cc2)nc1NCc1ccco1,16.6% (inactive)
14,CCN1C(=O)N(CC)C2C1NC(=S)N2/N=C/c1ccc(C(F)(F)F)cc1 (stereo not drawn),49.4% (inactive)
15,C/C(=N\NC(=O)c1ccncc1)c1ccccc1O,13.1% (inactive) and 22.6% (inactive)
16,O=C(c1ccc(Nc2nccc(NCCCNc3ccnc4cc(Cl)ccc34)n2)cc1)N1CCCCC1,29.5% (inactive)
17,Cc1cccc(Cc2cnc(NC(=O)/C=C/c3ccco3)s2)c1,31.2% (inactive)
18,CC(=O)C1CCC2C3CC(F)C4=CC(=O)CCC4(C)C3C(O)CC12C (stereo not drawn),104% (inactive)
19,Cn1c(COC(=O)NCCN2CCOCC2)nc2c(N3CCOCC3)nc(-c3ccccc3)nc21,-69.1% (active)

row,SMILES,growth
1,CC(=O)[C@H]1CC[C@H]2[C@@H]3C[C@H](C)C4=CC(=O)CC[C@]4(C)[C@H]3C(=O)C[C@]12C,106% (inactive)
2,CC(=O)N1N=C(c2ccc(Nc3nc(NCCO)nc(NCCO)n3)cc2)CC1c1ccc(Cl)cc1 (stereo not drawn),105% (inactive)
3,C[C@@H](C[C@H](CCO)c1cc(C(F)(F)F)cc(C(F)(F)F)c1)c1ccc2ccccc2c1,83.9% (inactive)
4,COc1ccc(-c2nc3ccc(-c4nnc(SCC(=O)Nc5ccc(C(=O)/C=C/c6ccccc6)cc5)o4)cc3[nH]2)cc1OC,104% (inactive)
5,COc1ccc(-c2cncn2-c2ccc(-c3nc4cc(OC)c(OC)c(OC)c4s3)cc2)cc1N,78.4% (inactive)
6,COc1ccccc1NC(=O)N=Nc1c(O)[nH]c2ccccc12,86.1% (inactive)
7,CC/C=C\C/C=C\C[C@H]1C/C=C2/C(=O)C=C[C@@H]2C/C=C\CCC(=O)O1,-8.25% (active)
8,COc1ccc2ccccc2c1/C=N/N1CCCCC1,113% (inactive)
9,COC(=O)c1cc(N=C2NC(=O)/C(=C/C=C/c3ccccc3)S2)ccc1O,17.5% (inactive)
10,Cc1[nH]n(C(=S)Nc2nc3cc(Cl)c(F)cc3s2)c(=O)c1N=Nc1ccc(F)c(Cl)c1,114% (inactive)
11,COc1ccccc1NC1=C(N2CCCCC2)C(=O)c2ccccc2C1=O,65.9% (inactive)
12,Cc1cc2nc3c4cc(O)ccc4n(CCN(C)C)c3nc2cc1C,-38.4% (active)
13,O=c1c2cccc3c(Nc4c(F)cccc4F)ccc(c32)c2nc3ccccc3n12,-33.5% (active)
14,CC(=O)N1N=C(c2ccc(Nc3nc(Nc4ccc(F)cc4)nc(Nc4ccc(Cl)cc4)n3)cc2)CC1c1ccc(N(C)C)cc1 (stereo not drawn),56.2% (inactive)
15,CC(C)N(CCNc1nc(C(Cl)(Cl)Cl)nc2cc(Cl)ccc12)C(C)C,-50% (active)
16,CCN(CC)c1ccc2nc3ccc(=[N+](CC)CC)cc-3oc2c1,-46.6% (active)
17,COc1ccc2c(c1)CC=C1[C@@H]2CC[C@]2(C)C(=O)/C(=N/O)C[C@@H]12,63.2% (inactive)
18,CC1=NOCC(=O)N1,95.9% (inactive)
19,O=C(CS)OCC(COC(=O)CS)(COC(=O)CS)COC(=O)CS,78.8% (inactive)
